High-throughput results from PubChem.
Measles CPE – protection of cells from measles virus | Measles virus-infected cells, CPE protection, absorbance | protection (pct of control), % at 4 µM | 140,000 compounds, 1.5% hits | AID 841; in the data active means protection mostly above about 24%, no sharp cut-off; inactive means mostly below about 26%
PostGolgi yeast – growth inhibition of a yeast mutant, post-Golgi transport screen; post-Golgi transport phenotypic cell assay; inhibition, % at 10 µM; 98,000 compounds, 0.9% hits; AID 739;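 further: yeast cells grown in 1536-well plates; yeast grown about 18 h at 30C before absorbance read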
PostGolgi ctrl – growth of the yeast control strain, post-Golgi counter-screen. efflux-deficient yeast background strain, growth absorbance A615, 16 h. inhibition, % at 10 µM. 98,000 compounds, 5% hits. AID 738
MT1-MMP txn act – MT1-MMP promoter transcription activation; HT1080 MT1-MMP promoter luciferase reporter, luminescence, overnight; stronger effect = higher value; activation factor at 10 µM; 86,000 compounds, 0.16% hits;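 active means activation factor of at least 2 for MT1-MMP transcription at 10 µM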
Each line names hits and unclear results; the compound was inactive in the other large screens. A selection: hits, their analogues and other compounds. The true share with any hit is near 5.3%. Unless noted, no stated cut-off is given here; in the data, active means inhibition above about 30%; inactive means the rest.

CCN(CC(O)Cn1c2ccccc2c2ccccc21)S(=O)(=O)c1ccc(C)cc1 (centres undefined)	PostGolgi ctrl 55
COC(=O)c1[nH]c2cc(C)ccc2c1NC(=O)CN1CCN(c2ccccc2OC)CC1	none
Cc1ccc(OCC(=O)Nc2cccc(S(=O)(=O)N3CCCCC3)c2)c([N+](=O)[O-])n1	Measles CPE 29 (no result: PostGolgi yeast, PostGolgi ctrl, MT1-MMP txn act)
Fc1ccc(Nc2ncnc3sc4c(c23)CCC4)cc1	PostGolgi ctrl 40 (no result: MT1-MMP txn act)
COc1ccc(-c2nc3n(n2)C(=O)CC(c2ccco2)S3)cc1 (centres undefined)	PostGolgi ctrl 41 (no result: MT1-MMP txn act)
CCOC(=O)n1c(=O)oc2ccc(Cl)cc21	none (no result: PostGolgi yeast, PostGolgi ctrl)
COc1ccc(NC(=O)c2cc(S(=O)(=O)N(Cc3ccccc3)c3ccccc3)ccc2Cl)cn1	Measles CPE 39 (no result: PostGolgi yeast, PostGolgi ctrl, MT1-MMP txn act)
COc1ccc(Cl)cc1NC(=O)CSc1nnc(Cc2cccn2C)n1-c1ccc(F)cc1	PostGolgi ctrl 32
COc1ccc(-c2n[nH]c(C(F)(F)F)c2-c2cc3ccccc3o2)c(O)c1	PostGolgi yeast 104, PostGolgi ctrl 102
CC(=O)Nc1cc(Cl)ccc1OS(=O)(=O)c1ccc(C)cc1	none (no result: PostGolgi yeast, PostGolgi ctrl, MT1-MMP txn act)
CCOC(=O)Cc1nnc(NC(=O)COc2ccc(OC)cc2)s1	Measles CPE 23
Cc1csc2ncc(C(=O)Nc3ccon3)c(=O)n12	PostGolgi ctrl 41
O=C(NC(=S)N1CCN(c2ccc(C(F)(F)F)cc2[N+](=O)[O-])CC1)c1cccs1	none (no result: PostGolgi yeast, PostGolgi ctrl, MT1-MMP txn act)
O=C(CN(c1ccc(F)cc1)S(=O)(=O)c1ccc2c(c1)OCCO2)Nc1ccccc1	PostGolgi yeast 33
COc1ccc(-n2c(C)n[nH]c2=O)cc1	Measles CPE 68 (no result: MT1-MMP txn act)
CCC(=O)Nn1cnc2c(c1=O)C1(CCCCC1)Cc1ccccc1-2	PostGolgi ctrl 31 (no result: MT1-MMP txn act)
Cc1cc(/C=C2\SC(=Nc3ccccc3)NC2=O)c(C)n1-c1ccc(S(N)(=O)=O)cc1	none (no result: MT1-MMP txn act)
CCOC(=O)CN1C(=O)S/C(=C/C=C/c2ccc(N(C)C)cc2)C1=O	none (no result: PostGolgi yeast, PostGolgi ctrl, MT1-MMP txn act)
Cn1c(=O)c2c(ncn2CC(=O)OCC(=O)NCc2ccc(Cl)cc2)n(C)c1=O	none (no result: PostGolgi yeast, PostGolgi ctrl, MT1-MMP txn act)
CSC1=N/C(=C\c2ccc(C)cc2)C(=O)S1	none
CC1CCN(S(=O)(=O)c2cccc(-c3csc(-c4cccnc4)n3)c2)CC1	none
CC1CCN(C(=O)c2ccccc2NC(=O)c2cccc(S(=O)(=O)N3CCOCC3)c2)CC1	none
CC(=O)Nc1nnc(-c2ccc3c(c2)CCCC3)o1	none
CC(C)CCN(C(=O)Nc1ccccc1)C(C)c1cccs1 (centres undefined)	none
CCCCC(=O)NC1(C(F)(F)F)C(=O)N(CC(C)C)C2=C1C(=O)CC(C)(C)C2 (centres undefined)	PostGolgi ctrl 31 (no result: MT1-MMP txn act)
CC1CC(c2ccccc2)n2nc(N3C(=O)c4ccccc4C3=O)nc2N1 (centres undefined)	Measles CPE 27
CN1CCN(S(=O)(=O)c2ccc3[nH]c(=O)oc3c2)CC1	Measles CPE 40 (no result: PostGolgi yeast, PostGolgi ctrl, MT1-MMP txn act)
Cc1oc(-c2nc3ccccc3n2C)cc1C(=O)c1ccccc1	PostGolgi ctrl 34
Cn1c(/C=C/c2ccc([N+](=O)[O-])o2)nc2ccccc2c1=O	PostGolgi yeast 62, PostGolgi ctrl 41
CC(C)c1ccccc1NC(=O)c1cccc(NC(=O)c2ccccc2)c1	none
COc1cccc(C(=O)Nc2nnc(-c3ccc(Cl)cc3)o2)c1	none (no result: Measles CPE, PostGolgi yeast, PostGolgi ctrl)
CCOC(=O)c1sc(NC(=O)CSc2n[nH]c(-c3ccccc3)n2)c(C#N)c1C	PostGolgi ctrl 41
COc1cc(SC)ccc1C(=O)Nc1ccc(C)cc1C	none (no result: PostGolgi yeast, PostGolgi ctrl, MT1-MMP txn act)
Oc1ccc(Br)cc1-c1ccn[nH]1	none (no result: PostGolgi yeast, PostGolgi ctrl, MT1-MMP txn act)
CCn1nnnc1SCC(=O)N1c2ccccc2Sc2ccccc21	Measles CPE 28 (no result: PostGolgi yeast, PostGolgi ctrl)
COc1ccc2cc(/C(C)=N/NC(=O)c3cc(-c4cccnc4)nc4ccccc34)ccc2c1	none (no result: PostGolgi yeast, PostGolgi ctrl, MT1-MMP txn act)
COc1ccc(C(=O)/C=C/c2ccc(N3CCCCC3)c([N+](=O)[O-])c2)c(OC)c1	Measles CPE 50 (no result: PostGolgi yeast, PostGolgi ctrl, MT1-MMP txn act)
COc1ccc(CCN(Cc2cc3cccc(C)c3[nH]c2=O)C(=O)NC2CCCCC2)cc1OC	none
CCOC(=O)c1nnc(-c2ccc(C)cc2)nc1Sc1ccccc1Cl	none
O=C1[C@@H]2[C@H](C(=O)N1Cc1ccco1)[C@H]1C=C[C@@H]2C1	none
CCN(CC)S(=O)(=O)c1cccc(C(=O)Nc2ccccc2C(=O)N2CCOCC2)c1	Measles CPE 47
Brc1ccc(-c2cn3nc4c(nc3n2)CCCC4)cc1	none (no result: MT1-MMP txn act)
O=C1C(Nc2ccccc2)=C(N2CCCCC2)C(=O)c2ccccc21	none (no result: MT1-MMP txn act)
O=c1c(Oc2ccccc2F)coc2cc(OCc3cnn(-c4ccccc4)c3)ccc12	none (no result: PostGolgi yeast, PostGolgi ctrl, MT1-MMP txn act)
NC(=O)c1c(NC(=O)C2CCCO2)sc2c1CCCC2 (centres undefined)	none (no result: PostGolgi yeast, PostGolgi ctrl, MT1-MMP txn act)
O=S(=O)(c1cccc(-c2csc(-c3cccnc3)n2)c1)N1CCCCC1	PostGolgi ctrl 32
COc1ccccc1-c1cc(C(F)(F)F)nc(S(C)(=O)=O)n1	PostGolgi yeast 46, PostGolgi ctrl 86
c1ccc(Nc2nc(-c3cccs3)cs2)nc1	PostGolgi ctrl 31
